Bioassay records from PubChem BioAssay.
Hits are enriched below; roughly 3% of the tested compounds scored in any of these assays.
VDR inh – vitamin D3 receptor (human) inhibition; Potency, µM, actives largely listed as inhibitors; VDR-SRC2-3 peptide fluorescence polarization, 2 h; actives 0.93% (n = 400,000); AID 504847
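Compounds are added to VDR with labelled SRC2-3 coactivator peptide and held 2 h at room temperature. Inhibition of the VDR–peptide interaction is then read as a change in fluorescence polarization.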
USP1-UAF1 inh – inhibitors of human USP1/UAF1 deubiquitinase; O94782; recombinant USP1/UAF1, Ub-Rhodamine cleavage fluorescence; Potency, µM (series often up to 57.1 µM), actives largely listed as inhibitors; actives 0.23% (n = 390,000); also: nearly all actives have a fitted effect of over 60% in size
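USP1/UAF1 complex at 1 nM was preincubated with compound for 15 min at room temperature, then Ub-Rho substrate (150nM final) was added. Fluorescence (480/540 nm) was read kinetically, 6 reads every 60 seconds.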
PLK1 PBD inh – blocks phosphopeptide binding to human PLK1 polo-box domain | P53350 | Plk1 PBD binding of FITC phosphopeptide, fluorescence polarization | Potency, µM, most hits filed as inhibitors | actives 2.8% (n = 360,000); also: series mostly up to about 57 µM; nearly all actives have a fitted effect of over 65% in size
KAT2A inh – GCN5L2 (KAT2A) acetyltransferase inhibition | GCN5L2 HAT assay, ThioGlo1 CoA-SH fluorescence | Potency, µM (titrated, usually from 58.9 µM), hits mostly inhibitors | actives 0.21% (n = 390,000) | AID 504327
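GCN5L2 (20nM final) in 50mM HEPES, 0.1mM EDTA pH 7.5, 0.01% Tween-20 was preincubated 15 min at room temperature with compound, then given ThioGlo1 (50uM), H3(1-25) peptide (75uM) and acetyl-CoA (70uM); CoA-thiol fluorescence (Ex340/Em540) was read at 0 and 20 min.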
TSG101-PTAP inh – blocks PTAP/TSG101 interaction to inhibit HIV-1 budding | Q99816 | Fluorescence polarization, FITC-PTAP peptide / Tsg101 binding | Potency, µM (series often up to 115 µM), most hits filed as inhibitors | 340,000 tested, under 10 active; active = well fitted inhibition curve with a large enough effect in the main read-out, with a control signal flat, not every such curve was filed as active; inconclusive = small, poorly fitted or top-dose-only effect, or effect the other way, or a change in a side signal; inactive = no such curve, though single readings can be large or run the other way
Target sequence (Q99816 whole entry, looked up): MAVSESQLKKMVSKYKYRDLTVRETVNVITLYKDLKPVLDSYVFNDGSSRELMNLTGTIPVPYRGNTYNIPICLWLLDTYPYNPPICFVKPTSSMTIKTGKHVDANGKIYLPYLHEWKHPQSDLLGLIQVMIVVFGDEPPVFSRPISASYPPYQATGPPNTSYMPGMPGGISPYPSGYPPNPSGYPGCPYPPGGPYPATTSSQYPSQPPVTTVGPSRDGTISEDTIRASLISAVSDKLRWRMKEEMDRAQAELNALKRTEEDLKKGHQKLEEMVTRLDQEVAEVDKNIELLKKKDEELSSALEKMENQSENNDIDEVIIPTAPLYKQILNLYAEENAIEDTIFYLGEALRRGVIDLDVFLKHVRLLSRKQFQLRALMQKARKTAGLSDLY
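Fluorescence polarization binding of Tsg101 binding domain (10 uM final) to FITC-labeled PTAP peptide (50 nM final) in HEPES pH 7.5 buffer with NaCl, Tween 20, EDTA, TCEP. Compounds added before peptide; binding 20 min at RT.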
Hits are given with their value; 0 = inactive; ? = inconclusive; - = no result given; ! = a repeat was not active. Unless noted, calls follow the shape of the dose curve; as a rule, active = well fitted curve in the direction sought with a large enough effect; inconclusive = small, poorly fitted or top-dose-only effect, or another doubt; inactive = no such curve, though single readings can be large; an effect the other way counts as inactive or inconclusive.

SMILES	VDR inh	USP1-UAF1 inh	PLK1 PBD inh	KAT2A inh	TSG101-PTAP inh
COc1ccc(-c2csc(NC(=O)c3ccccc3NS(=O)(=O)c3ccc(F)c(F)c3)n2)cc1	0	0	21µM	0	0
CCN(CC)CCOC(=O)c1ccc(NC(=O)c2cc3c(s2)-c2ccccc2OC3)cc1	0	0	-	0	-
COc1cc2ccc(=O)oc2c(O[C@@H]2O[C@H](CO)[C@@H](O)[C@H](O)[C@H]2O)c1O	0	?	0	22µM	0
COc1ccc(CCNC(=O)c2ccc3c(c2)CCN3S(C)(=O)=O)cc1OC	0	0	-	0	-
COc1ccc2c(c1)c1c(c(=O)n(-c3ccc(C)cc3)c(=O)n1CC(=O)NCc1ccc(C)cc1)n2C	0	?	-	0	-
COc1ccc(-c2csc(Nc3ccc(S(=O)(=O)Nc4cc(C)on4)cc3)n2)cc1	0	0	19µM	0	0
Clc1cc(Cl)c2nc(N3CCCCC3)sc2c1	0	0	24µM	?	0
O=C(COC(=O)c1ccc2ccccc2c1O)NCC(F)(F)F	0	0	26.7µM	0	0
CCOC(=O)C1Nc2ccc(C(=O)O)cc2C2C=CCC12 (stereo unspecified)	16µM	18µM	3µM	0	0
Fc1ccccc1/C=N/N1CCN(Cc2ccccc2Cl)CC1	0	0	0	0	0
CCOC(=O)C1CCN(Cc2cn3c(-c4ccc(OC)cc4)nnc3s2)CC1	0	0	-	0	-
Cc1cc(C)c(NC(=S)NCC2CCN(C(C)c3ccccc3)C2)c(C)c1 (stereo unspecified)	44.7µM	0	2.67µM	0	0
O=C(Cn1nc(-c2ccco2)ccc1=O)Nc1ccc(Br)cc1	?	0	21.2µM	0	0
Cc1c(-c2ccccc2)c(=O)oc2c(CN3CCCC3)c(O)ccc12	0	0	-	35µM	-
N#CC1=C(N)NC(=S)C(C(N)=O)C1c1ccc([N+](=O)[O-])cc1 (stereo unspecified)	79µM	0	27µM	0	0
Cc1cccc(OCC(=O)Nc2ccc(S(=O)(=O)N(Cc3ccccc3)c3ccccc3)cc2)c1	0	0	-	0	-
O=C(O)COc1ccc2c(c1)O/C(=C\c1cccs1)C2=O	0	0	0	0	0
CCOC(=O)C1=C(C)NC(C)=C(C(=O)OCC)C1	0	22.4µM!	0	0	0
CC(C)C[C@H](NC(=O)[C@H](CCC(N)=O)NC(=O)[C@H](CCCCN)NC(=O)[C@H](CCC(N)=O)NC(=O)[C@@H](N)CCC(=O)O)C(=O)N[C@@H](CCC(N)=O)C(=O)O	0	-	-	0	-
CCOc1cccc(CN2CCN(CCCc3ccccc3)C(CCO)C2)c1O (stereo unspecified)	0	0	0	0	0
CC(C)Oc1ccc(CNC(=O)c2cnc3sc(N4CCCCCC4)nn3c2=O)cc1	0	0	-	0	-
Cc1ccc(NCN2C(=O)C3C4C=CC(C4)C3C2=O)cc1 (stereo unspecified)	?	0	3.36µM	0	0
O=C(NCCNC(=O)c1ccccc1)c1ccccc1	0	0	0	0	0
COc1ccc(C2CC23N=C(c2ccccc2)OC3=O)cc1 (stereo unspecified)	?	0	17µM	0	0
O=C1C(Cl)=C(NCCCO)C(=O)c2ccccc21	0	?	0	0	0
SMILES	VDR inh	USP1-UAF1 inh	PLK1 PBD inh	KAT2A inh	TSG101-PTAP inh
C/C(=N\NC(=O)c1ccoc1C)c1ccc(Cl)s1	0	0	0	0	0
O=c1c2ccccc2[nH]c2ccc(F)cc12	0	0	0	0	0
CC1=C(C(N)=O)S(=O)(=O)c2ccccc21	?	0	21µM	0	0
Cc1ccc(Cl)cc1NC(=O)C(C)n1nnc2sc3c(c2c1=O)CCCC3 (stereo unspecified)	0	0	-	0	-
Cc1cc[n+](-c2[nH]c(=O)sc2/C=N/N=C(\[O-])c2ccccc2)cc1	0	0	0	0	0
O=C(O)c1c(-c2ccccc2)oc2ccc(OCc3ccc(Cl)c(Cl)c3)cc12	?	?	-	0	-
O=C(CCC1CCCC1)NNC(=O)c1ccc(F)cc1	0	0	0	0	0
Cc1ccc(OCc2nc(-c3ccccc3)no2)cc1	?	?	12µM	0	0
COc1ccccc1OCC(=O)NCC1CCCN(C(=O)c2ccccc2SC)C1 (stereo unspecified)	?	0	3.4µM	0	0
